From PubChem BioAssay
Most compounds without a hit are left out; they make up all but 6.8% or so of the library.
PINK1 modulator = A Quantitative High throughput Screen to Identify Chemical Modulators of PINK1 Expression. PINK1 immunofluorescence, high-content cytometry, 24 h. Potency, µM (highest dose often 76.6 µM), for inactives: top-dose activation (PINK1 increase), actives largely listed as activators. 410,000 tested, 0.2% active. AID 624263, 2012; active = well fitted activation curve with a large enough effect; inconclusive = small, poorly fitted or top-dose-only effect; cell line not stated here; also: % of control where 0% means no effect; nearly all actives have a fitted effect of over 65% in size
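Stable cell line, 250 cells/well, 12 h attachment; compounds pinned at 5 concentrations, 24 h; CCCP control. Fixed with nuclear dye, primary antibodies 12 h at 10 degrees C, secondary plus cell stain; laser-scanning cytometer read.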
TSG101-PTAP inh = qHTS Assay for Iinhibitors of HIV-1 Budding by Blocking the Interaction of PTAP/TSG101 | 340,000 tested, under 10 active | Fluorescence polarization, FITC-PTAP peptide / Tsg101 binding | Tumor susceptibility gene 101 protein (Homo sapiens), Q99816 | Potency, µM (doses to about 115 µM), for the others: top-dose activity change, negative = inhibition, most hits filed as inhibitors | AID 493005, 2010; active = well fitted inhibition curve with a large enough effect in the main read-out, with a control signal flat, not every such curve was filed as active; inconclusive = small, poorly fitted or top-dose-only effect, or effect the other way, or a change in a side signal; inactive = no such curve, though single readings can be large or run the other way; also: % of control where 0% means no effect
Target sequence (Q99816 whole entry, looked up): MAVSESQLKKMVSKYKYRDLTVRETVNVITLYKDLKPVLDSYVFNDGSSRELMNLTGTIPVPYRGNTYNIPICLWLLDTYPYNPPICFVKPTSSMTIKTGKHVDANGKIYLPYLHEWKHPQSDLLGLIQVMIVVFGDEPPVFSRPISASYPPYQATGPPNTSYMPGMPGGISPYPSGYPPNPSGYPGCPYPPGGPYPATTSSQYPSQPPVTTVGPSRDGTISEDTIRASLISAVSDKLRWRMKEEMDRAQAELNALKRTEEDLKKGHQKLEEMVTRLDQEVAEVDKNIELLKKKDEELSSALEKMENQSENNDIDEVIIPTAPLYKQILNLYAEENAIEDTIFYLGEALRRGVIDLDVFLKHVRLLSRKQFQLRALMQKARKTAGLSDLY
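Steps: Tsg101 binding domain dispensed (10 uM final), compounds pinned in DMSO, FITC-labeled PTAP-motif peptide added (50 nM final); after 20 min binding at room temperature, polarization measured.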
SW480 rereplic = A quantitative high throughput screen for small molecules that induce DNA re-replication in SW480 colon adenocarcinoma cells; 340,000 tested, 1.8% active; SW480 DNA re-replication, Hoechst DNA content imaging, 48 h; AID 624297, 2012; Potency, µM (series often up to 46.1 µM), for the others: top-dose re-replication activation, usual class: activators; also: % of control where 0% means no effect; nearly all actives have a fitted effect of over 55% in size
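Image-based read-out: total Hoechst fluorescence of nuclei (405 nm excitation, 500-530 nm emission), with hits raising the fraction of high-intensity nuclei. SW480 colon cells incubated 48 hr with compounds at 37 C.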
MCF10A rerep = A quantitative high throughput screen for small molecules that induce DNA re-replication in MCF 10a normal breast cells; 350,000 tested, 2.9% active; MCF 10A DNA re-replication, Hoechst nuclear intensity, 48 h; Potency, µM (series often up to 46.1 µM), for the others: at the highest dose activity, positive = re-replication, usual class: activators; AID 624296, 2012; also: % of control where 0% means no effect; nearly all actives have a fitted effect of over 50% in size
KB-3-1 cytotox = qHTS assay for MDR1-selective chemotherapeutics: Primary screen using the parental adenocarcinoma cell KB-3-1; AID 1347075, 2019; 400,000 tested, 1.4% active; KB-3-1 viability, CellTiter-Glo ATP luminescence, 72 h; Potency, µM (highest dose often 46.1 µM), actives largely listed as cytotoxic; also: % is scaled to controls: 0 for no effect and ±100 for the full control effect; nearly all actives have a fitted effect of over 60% in size
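Screening of KB-3-1 cells (DMEM, 10% FBS, phenol-red free) ran from lowest to highest compound concentration; after 72 h at 37 °C viability was read luminescently and curves fitted.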
KB-V1 cytotox = qHTS assay for MDR1-selective chemotherapeutics: Primary screen using the drug-selected MDR subline cells KB-V1 | Potency, µM (doses to about 46.1 µM), actives largely listed as cytotoxic | KB-V1 MDR cells viability, CellTiter-Glo, 72 h | 400,000 tested, 3.4% active; also: % is scaled to controls: 0 for no effect and ±100 for the full control effect; nearly all actives have a fitted effect of over 60% in size
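In this primary screen, KB-V1 cells overexpressing P-gp are incubated with library compounds (lowest to highest concentration) for 72 h at 37 degrees C before a luminescent ATP viability read.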
* marks the source's active call; other numbers are inactive results; i = inactive; ? = inconclusive; · = not tested or not shown; [ ] = remark or other dose. Unless noted, calls follow the shape of the dose curve; as a rule, active = well fitted curve in the direction sought with a large enough effect; inconclusive = small, poorly fitted or top-dose-only effect, or another doubt; inactive = no such curve, though single readings can be large; an effect the other way counts as inactive or inconclusive. Potency is read from the fitted curve at half-maximal effect.

SMILES	PINK1 modulator	TSG101-PTAP inh	SW480 rereplic	MCF10A rerep	KB-3-1 cytotox	KB-V1 cytotox
COc1cc(C2c3cc4c(cc3OC(NCc3ccccc3)C2C)OCO4)cc(OC)c1OC (centres undefined)	7%	-2%	4.6µM*	1.6µM*	0.58µM*	?
Oc1ccc(C2C=C(c3ccc(F)cc3)Nc3ncnn32)cc1 (centres undefined)	-1%	-9%	10µM*	8%	i	i
Cc1cnc(-n2ncc(C(=O)NCC3COCCO3)c2C2CC2)nc1-c1cccs1 (centres undefined)	1%	·	·	·	·	·
O=C1C=CC(=O)N1c1ccc(OC(F)F)cc1	-3%	-4%	23µM*	?	?	?
O=C1NC(=S)SC1=Cc1ccccc1Cl	?	-17%	10%	6.5µM*	?	i
COc1cc(Nc2nc(SCc3cccc(Cl)c3)nc3ccccc23)cc(OC)c1	7%	·	·	·	·	·
CN(C)/C=C/C(=O)c1ccccc1	0%	-3%	-19%	-1%	i	i
COc1ccc(C2c3c(n(C)c4ccccc34)C(=O)N2CC(=O)Nc2c(C)cc(C)cc2C)cc1 (centres undefined)	0%	·	·	·	i	i
O=C(CCN1C(=O)C2C3CCC(C3)C2C1=O)Nc1ccc(Br)cc1 (centres undefined)	10%	-5%	12µM*	18%	i	i
Cc1noc(C)c1CSCC(=O)Nc1cc(C(F)(F)F)ccc1N1CCOCC1	-3%	-5%	0%	-3%	i	3.7µM*
c1cncc(OC2CCN(Cc3ccc4c(c3)CN(Cc3ccc5c(c3)OCCO5)CCO4)CC2)c1	1%	·	·	·	·	·
Cn1cnc([N+](=O)[O-])c1Sc1nc2ccccc2[nH]1	-1%	1%	20%	?	i	i
c1ccc(-c2ccc3[nH]ccc3c2)cc1	12%	-2%	-4%	?	i	i
CCN1CCN(Cc2ccc(NC(=O)c3cc(NC(=O)c4cncc(-c5ccc(C#N)cc5)c4)cc(OC)c3)cc2C(F)(F)F)CC1	-1%	3%	24%[9.22 µM]	10µM*	?	i
O=C(Nc1ccc2nc(-c3cccnc3)[nH]c2c1)C12CC3CC(CC(C3)C1)C2	8%	-3%	-6%[9.22 µM]	-11%	11µM*	?
COc1cc2c(C#CCO)c(-c3ccc(C#N)cc3)oc(=O)c2cc1OC	1%	0%	-2%	-12%	i	i
CCCCOC(=O)CSC1=C(C#N)C(c2ccccc2OCC)C(C#N)C(=O)N1 (centres undefined)	3%[38.3 µM]	-5%	10µM*	?	i	?
CN1C(=O)c2cccc(NCCCN3C(=O)c4ccccc4C3=O)c2C1=O	7.1µM*	?	?	-15%	i	i
Cc1ccccc1OCC(=O)NCC(=O)OCc1ccc2ccccc2c1	0%	·	·	·	i	i
CCOc1ccc(NC(=O)C2CCCN(c3nn4cc(-c5ccc(OC)cc5)nc4s3)C2)cc1 (centres undefined)	0%	·	·	·	i	i
CCC(=O)NC(NC(=S)Nc1cccc2cccnc12)C(Cl)(Cl)Cl (centres undefined)	2%	-3%	4%	-1%	i	i
CCOc1ccc(Br)cc1C1C(C(=O)OC)=C(N)Oc2cc(N(C)C)ccc21 (centres undefined)	4%	3%	?	10µM*	?	23µM*
O=[N+]([O-])c1ccc(O)c2cccnc12	8%	-2%	0%	7%	i	i
COc1ccc(CCC(=O)NCc2nc3cccnc3n2Cc2ccc(C)cc2)cc1	0%	·	·	·	·	·
CCOC(=O)c1[nH]c(C)c(C(=O)Nc2ccc(C)cc2C)c1C	3%	0%	10µM*	13µM*	2.6µM*	3.7µM*
SMILES	PINK1 modulator	TSG101-PTAP inh	SW480 rereplic	MCF10A rerep	KB-3-1 cytotox	KB-V1 cytotox
CCn1cc(C(=O)O)c(=O)c2cc(F)c(N/N=C/c3ccccc3)cc21	?	-3%	-15%	?	?	7.3µM*
CCOc1ccc(N2CC(C(=O)Nc3cc(S(=O)(=O)N4CCCCC4)ccc3C)CC2=O)cc1 (centres undefined)	4%	-3%	6%	12%	i	18µM*
COc1ccc(NS(=O)(=O)c2cc(NC(=O)c3cnc(C)cn3)ccc2N2CCCCC2)cc1	1%	-5%	5%	25%	i	i
Cc1ccc(NC(=O)CSc2nc3c(cc2C#N)C(=O)CCC3)cc1S(=O)(=O)N(C)C	18%	-3%	15%	?	i	i
C[C@H](NC(=O)c1nc[nH]c1C(=O)NC1CCN(C(=O)OC(C)(C)C)CC1)C(=O)OC(C)(C)C	-1%	-19%	0.16µM*	-1%	i	i
CC(=O)OCCSc1c(-c2ccccc2)c2cc(Cl)ccc2[nH]c1=O	0%	1%	-50%	12%	i	23µM*
CCc1nc(SCC(=O)Nc2ccccc2OC)c2c(C)c(C)sc2n1	-2%	2%	14%	21µM*	i	9.2µM*
O=C(OCC(=O)N1CCOCC1)C(c1ccccc1)c1ccccc1	2%	1%	?	9%	i	21µM*
CN(C)S(=O)(=O)c1ccc(N2CCN(S(=O)(=O)c3ccc(F)cc3)CC2)c(Cl)c1	-2%[38.3 µM]	-5%	-3%	2%	?	5.8µM*
CCOc1ccc(C(=O)C2CCN(CC(=O)Nc3ccccc3N3CCOCC3)CC2)cc1	11%[38.3 µM]	-2%	?	7.3µM*	i	?
Cn1c(-c2ccc3c(c2)OCO3)cc(=O)c2ccccc21	0%	1%	-2%	-4%	i	i
COc1cc(OC)c(OC)cc1/C=C/c1cc[n+](C)c2ccccc12	6%	·	·	·	15µM*	i
Clc1ccc(CSc2nnc(-c3ccccn3)n2Cc2ccco2)cc1Cl	16%	·	·	·	?	?
CCn1ncc(Cl)c1C(=O)NC(=S)Nc1ccccc1Br	-1%	-9%	0%	17%	?	16µM*
CC(C)(C)c1cc(Cl)c(O)c(NC(=S)NC(=O)c2cccnc2)c1	12%	-8%	-16%	15µM*	i	?
Cc1cc(C)cc(NC(=O)c2cn3c4c(ccc(Cl)c4c2=O)OC(C)C3)c1 (centres undefined)	0%	·	·	·	i	i
COc1ccc(-n2cccc2C=O)cc1	1%	-2%	-4%	-5%	i	?
COc1ccc(C(=O)NCc2ccc3c(c2)CCN3C(=O)c2ccc(Cl)cc2)c(OC)c1	2%	·	·	·	·	·
CC(=O)Oc1ccccc1/C=C/c1nc2ccccc2c(=O)o1	-1%	0%	4%	1%	i	i
